The nature of assay [1]: yeast TOR pathway RPL19A-GFP modulators, primary screen, cell-based, S. cerevisiae, multiplex flow cytometry (AID 1862; in the data active means percent of DMSO control GFP below about 86%;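 further: lower values mimic rapamycin by blocking the RPL19A rise seen in DMSO cells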). The note with it: S. cerevisiae RPL19A-GFP strain, flow cytometry fluorescence, 3 h; at 10 µM; stronger effect = lower value. For orientation: Flow cytometry measures light scatter and fluorescence of single cells or particles in a stream.
The nature of assay [2]: modulators of MEP2-GFP levels in yeast, primary screen, S. cerevisiae, multiplex flow cytometry (AID 1867;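 active means GFP response, as percent of the DMSO control, above the screen-wide mean plus 3 SD, about 139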;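 further: median GFP channel fluorescence of barcode-gated MEP2-GFP cells measured by flow cytometry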). The conditions noted are these: S. cerevisiae MEP2-GFP strain, 3 h, at 10 µM, stronger effect = higher value, 100% means same as DMSO wells.
Assay [3] can be described thus: modulators of CIT2-GFP expression in yeast, primary screen, S. cerevisiae, GFP fusion, multiplex flow cytometry (AID 1870;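 active means percent response above a set limit, the screen-wide mean plus 3 SD, cut at about 130% in these data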;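 further: barcoded CIT2-GFP strain pooled with four other GFP strains with rapamycin as positive control; median GFP fluorescence per well over plate mean of DMSO wells so 100% = DMSO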). The note with it: 3 h, at 10 µM, stronger effect = higher value.
Assay [4] is described as follows: modulators of LAP4-GFP expression in yeast, primary screen, S. cerevisiae, multiplex flow cytometry (AID 1873;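 active means GFP signal, as percent of the solvent control, above the screen mean plus 3 SD, about 149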). The note with it: 3 h, at 10 µM, stronger effect = higher value.
Assay [5] in a line: modulators of AGP1-GFP expression in yeast TOR pathway, primary screen, cell-based, multiplex flow cytometry, S. cerevisiae (AID 1887;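 active means GFP signal above the screen-wide mean plus 3 SD, that is over about 124.5% of the solvent control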;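 further: AGP1-GFP fusion strain of S. cerevisiae within a five-strain barcoded multiplex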). The note with it: 3 h, at 10 µM, stronger effect = higher value.
Assay [6] in a line: inhibitors of CD8+ T cell-vesicle binding, pilot screen, LFA-1/ICAM-1 modulator project, MLPCN validation set, flow cytometry (AID 2523;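 active means response below a set limit, under 55% cells CD8-positive and vesicle-bound, and CD8 cells' 90th-percentile brightness under 279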;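 on vesicle binding response: mean PE anti-B7-1 fluorescence of CD8+ cells relative to row control; 100% = QL9-loaded vesicles with DMSO vehicle in the same plate row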). The conditions noted are these: 2C mouse CD8+ T cells, at 7 µM, stronger effect = lower value; double positive events: measured here: CD8+/vesicle+ event percentage.
Assay [7] deals with Integrin beta-1 (Homo sapiens) + Integrin alpha-4 (Homo sapiens) (UniProt P13612+P05556). As to the kind of experiment: inhibition of HUTS-21 binding to VLA-4, pilot screen, VLA-4 allosteric modulator project, U937 cells, HUTS-21 mAb, flow cytometry, validation set (AID 2674;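 active means inhibition above 50%, about 3 SD of the validation set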;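 further: antibody binding induced by the VLA-4 ligand LDV present at three times its Kd; 0% = LDV ligand with antibody and no compound and 100% = antibody without LDV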). The conditions noted are these: HUTS-21 LIBS mAb binding, at 6.7 µM, stronger effect = higher value, binding induced by LDV ligand.

Assay [8] in a line: superoxide lowering in aged yeast cells, pilot screen, validation compound set (AID 2706;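 active means superoxide response below 65% of plate, a cut near 3 SD across the whole screen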;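 further: yeast exposed to compound for one week at 30 degrees C before staining; 100% = mean of all compound wells on the same plate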). The conditions noted are these: S. cerevisiae aging, superoxide DHE fluorescence; at 10 µM; stronger effect = lower value.
For assay [9], the target named is Beta-adrenergic receptor kinase 1 (Homo sapiens) (UniProt P25098). As to the kind of experiment: GRK2 binders displacing RNA aptamer, biochemical, validation, human GRK2, bead flow cytometry (AID 488806;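 active means aptamer binding inhibition above 30%, about 3 SD of noise from non-fluorescent compounds; inactive means inhibition at or below 30%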). The note with it: bead-bound GRK2, FAM-aptamer displacement, at 10 µM, stronger effect = higher value.
For assay [10], the target named is Beta-2 adrenergic receptor (Homo sapiens) (UniProt P07550). Description: beta2AR agonists driving receptor internalization, pilot screen, cell-based, FAP fluorogen, flow cytometry, validation set (AID 504459;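 active means percent response above 42, roughly 3 SD of non-fluorescent test compounds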;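 further: agonist-driven loss of surface beta2AR via internalization measured by FAP dye flow cytometry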). The conditions noted are these: Am2.2-beta2AR cells, FAP surface receptor flow cytometry; at 10 µM; stronger effect = higher value.
Assay [11] addresses AP-2 complex subunit beta (Homo sapiens) (UniProt P63010). Description: inhibitors of arrestin peptide binding to AP2, pilot screen, biochemical, validation set, GST-AP2 beads, flow cytometry (AID 504541;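 active means inhibition above 54%, about 3 SD of non-fluorescent compounds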;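 further: AP2 carries R879A mutation and is captured from E. coli lysate; bead-bound FITC arrestin peptide fluorescence measuring arrestin peptide binding to AP2; 0% = DMSO wells and 100% = excess unlabeled arrestin peptide control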). The conditions noted are these: FITC arrestin peptide, at 10 µM, stronger effect = higher value, AP2 beta2 appendage fragment, R879A mutant.
Assay [12] can be described thus: yeast V-ATPase proton transport modulators, S. cerevisiae, pHLuorin, HTS validation (AID 504600; in the data active means response above about 15%;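 further: plate controls were DMSO for no effect and reference compound for full effect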). The conditions noted are these: S. cerevisiae pHLuorin cytosolic pH, at 10 µM, stronger effect = higher value.
Assay [13] deals with anti-desmoglein-3 scFv antibody binding to human DSG3. Description: inhibitors of anti-DSG3 scFv binding to DSG3, pilot screen, biochemical, validation compound set, bead-based, flow cytometry (AID 588368;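 active means binding below the plate cutoff, the plate median minus 3 SD, with a reading above zero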;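 further: signal is the median channel fluorescence of bead-bound GFP antibody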). The note with it: Protein G beads, DSG3-Fc, scFv-GFP binding, at 10 µM, stronger effect = lower value.
Assay [14] is described as follows: inhibitors of fungal efflux pumps CDR1, CDR2, MDR1, pilot screen, validation compound set, multiplex, phenotypic (AID 588506;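 active means efflux inhibition above 0.42, the validation set average plus 4 SD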;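 further: Nile Red retained in cells so higher fluorescence means more efflux inhibition; 0 = negative control wells and 1 = enniatin B 25 µM full block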). The conditions noted are these: S. cerevisiae pump-expressing triplex, Nile Red efflux flow cytometry; at 10 µM; stronger effect = higher value; the pumps come from Candida albicans.
Assay [15] addresses ATP-binding cassette sub-family B member 6 (Homo sapiens) (UniProt Q9NP58). As to the kind of experiment: ABCB6 transporter inhibitors, pilot screen, K562-ABCB6 cells, flow cytometry, validation set (AID 588550).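 Further: 0% = DMSO wells and 100% = benzethonium chloride 70 µM positive control.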 The conditions noted are these: K562-ABCB6 porphyrin accumulation, 1 h, at 10 µM, stronger effect = higher value.
A short description of assay [16]: promoters of myeloid differentiation in arrested cells, primary screen, cell-based, GFP/MAC1 double positive, flow cytometry, validation set (AID 588685;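 active means differentiation response of at least 50%, scaled between solvent and reference control, from cells with both markers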;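 further: compound exposure lasts four days before antibody staining and flow analysis; 0% = DMSO wells and 100% = 5 µM fulvestrant positive control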). The note with it: ER-HoxA9 marrow cells, stronger effect = higher value, normalized: vehicle 0, fulvestrant 100.

Here are results for four compounds from PubChem BioAssay.

Results filed as inconclusive are left out. Calls of active or inactive are those of the source.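 How the source made its calls, unless noted: active means inhibition above the screen-wide mean plus 3 SD, about 51%; inactive means the rest.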

Chain of Integrin beta-1 (Homo sapiens) + Integrin alpha-4 (Homo sapiens) (P05556 whole entry, looked up): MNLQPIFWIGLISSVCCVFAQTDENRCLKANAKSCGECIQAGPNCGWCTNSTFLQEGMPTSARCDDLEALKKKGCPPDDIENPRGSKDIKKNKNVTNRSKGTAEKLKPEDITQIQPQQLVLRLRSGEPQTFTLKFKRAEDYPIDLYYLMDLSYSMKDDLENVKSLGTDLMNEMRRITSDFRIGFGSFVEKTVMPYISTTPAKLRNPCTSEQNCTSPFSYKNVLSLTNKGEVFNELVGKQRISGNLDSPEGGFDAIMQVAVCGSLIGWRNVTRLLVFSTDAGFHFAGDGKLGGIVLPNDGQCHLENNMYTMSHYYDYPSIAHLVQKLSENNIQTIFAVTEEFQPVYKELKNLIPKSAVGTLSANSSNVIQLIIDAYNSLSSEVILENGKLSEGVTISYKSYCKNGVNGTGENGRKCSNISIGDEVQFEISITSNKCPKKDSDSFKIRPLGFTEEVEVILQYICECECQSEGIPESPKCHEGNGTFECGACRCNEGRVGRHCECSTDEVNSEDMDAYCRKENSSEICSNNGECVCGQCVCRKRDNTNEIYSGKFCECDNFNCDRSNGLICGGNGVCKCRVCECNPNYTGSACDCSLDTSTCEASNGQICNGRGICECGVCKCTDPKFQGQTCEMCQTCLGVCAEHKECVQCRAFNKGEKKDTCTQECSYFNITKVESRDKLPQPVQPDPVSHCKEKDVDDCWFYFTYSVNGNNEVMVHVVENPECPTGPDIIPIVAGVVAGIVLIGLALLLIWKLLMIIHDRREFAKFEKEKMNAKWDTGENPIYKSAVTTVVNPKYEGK
Chain of Integrin beta-1 (Homo sapiens) + Integrin alpha-4 (Homo sapiens) (P13612 whole entry, looked up): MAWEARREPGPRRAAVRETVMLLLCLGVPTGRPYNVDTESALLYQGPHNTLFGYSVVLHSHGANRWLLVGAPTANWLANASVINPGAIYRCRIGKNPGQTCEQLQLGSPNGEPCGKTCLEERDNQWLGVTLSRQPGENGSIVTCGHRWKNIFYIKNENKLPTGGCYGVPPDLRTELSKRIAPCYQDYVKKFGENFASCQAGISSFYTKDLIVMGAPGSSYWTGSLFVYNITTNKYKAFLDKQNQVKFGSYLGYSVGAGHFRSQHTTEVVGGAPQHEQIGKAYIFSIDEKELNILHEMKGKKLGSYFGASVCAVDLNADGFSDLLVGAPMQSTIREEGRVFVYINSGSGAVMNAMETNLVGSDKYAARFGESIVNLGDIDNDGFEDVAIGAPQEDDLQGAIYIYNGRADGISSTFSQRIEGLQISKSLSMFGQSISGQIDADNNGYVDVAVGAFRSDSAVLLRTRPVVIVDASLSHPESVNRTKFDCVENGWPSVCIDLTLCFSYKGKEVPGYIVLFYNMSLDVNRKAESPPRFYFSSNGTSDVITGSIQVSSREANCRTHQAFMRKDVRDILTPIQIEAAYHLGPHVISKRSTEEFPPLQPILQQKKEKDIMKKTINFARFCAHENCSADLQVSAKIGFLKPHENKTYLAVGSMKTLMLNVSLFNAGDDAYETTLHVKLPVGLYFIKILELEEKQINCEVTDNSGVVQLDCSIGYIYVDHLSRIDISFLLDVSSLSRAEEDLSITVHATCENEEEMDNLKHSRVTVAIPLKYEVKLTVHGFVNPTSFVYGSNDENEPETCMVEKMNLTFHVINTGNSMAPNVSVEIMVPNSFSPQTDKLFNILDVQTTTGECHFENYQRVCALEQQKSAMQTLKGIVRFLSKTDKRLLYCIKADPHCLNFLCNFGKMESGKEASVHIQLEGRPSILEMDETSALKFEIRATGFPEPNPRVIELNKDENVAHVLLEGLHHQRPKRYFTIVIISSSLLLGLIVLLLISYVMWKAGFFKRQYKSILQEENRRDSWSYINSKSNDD
Chain of ATP-binding cassette sub-family B member 6 (Homo sapiens) (Q9NP58 whole entry, looked up): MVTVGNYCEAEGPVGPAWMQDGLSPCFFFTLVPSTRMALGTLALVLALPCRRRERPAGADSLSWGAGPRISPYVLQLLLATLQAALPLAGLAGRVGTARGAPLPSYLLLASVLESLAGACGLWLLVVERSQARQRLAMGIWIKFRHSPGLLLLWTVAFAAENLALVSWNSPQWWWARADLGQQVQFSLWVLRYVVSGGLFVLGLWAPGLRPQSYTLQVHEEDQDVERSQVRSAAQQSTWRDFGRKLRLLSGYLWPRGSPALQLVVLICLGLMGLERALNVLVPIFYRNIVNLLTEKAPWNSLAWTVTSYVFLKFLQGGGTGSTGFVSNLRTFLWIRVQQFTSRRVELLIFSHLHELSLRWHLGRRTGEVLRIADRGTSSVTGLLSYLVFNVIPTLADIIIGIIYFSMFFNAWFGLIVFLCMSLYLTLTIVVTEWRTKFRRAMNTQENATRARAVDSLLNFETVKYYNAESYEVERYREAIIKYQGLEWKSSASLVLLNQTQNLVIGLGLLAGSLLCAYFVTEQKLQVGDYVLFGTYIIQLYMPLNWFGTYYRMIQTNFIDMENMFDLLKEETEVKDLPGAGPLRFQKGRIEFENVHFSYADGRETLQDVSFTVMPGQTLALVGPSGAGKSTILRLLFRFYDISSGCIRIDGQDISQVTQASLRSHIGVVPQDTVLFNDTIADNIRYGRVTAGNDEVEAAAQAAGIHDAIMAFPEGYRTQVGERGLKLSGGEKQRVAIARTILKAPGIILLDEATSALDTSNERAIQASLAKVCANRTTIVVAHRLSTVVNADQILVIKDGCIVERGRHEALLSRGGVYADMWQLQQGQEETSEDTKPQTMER
Chain of Beta-adrenergic receptor kinase 1 (Homo sapiens) (P25098 whole entry, looked up): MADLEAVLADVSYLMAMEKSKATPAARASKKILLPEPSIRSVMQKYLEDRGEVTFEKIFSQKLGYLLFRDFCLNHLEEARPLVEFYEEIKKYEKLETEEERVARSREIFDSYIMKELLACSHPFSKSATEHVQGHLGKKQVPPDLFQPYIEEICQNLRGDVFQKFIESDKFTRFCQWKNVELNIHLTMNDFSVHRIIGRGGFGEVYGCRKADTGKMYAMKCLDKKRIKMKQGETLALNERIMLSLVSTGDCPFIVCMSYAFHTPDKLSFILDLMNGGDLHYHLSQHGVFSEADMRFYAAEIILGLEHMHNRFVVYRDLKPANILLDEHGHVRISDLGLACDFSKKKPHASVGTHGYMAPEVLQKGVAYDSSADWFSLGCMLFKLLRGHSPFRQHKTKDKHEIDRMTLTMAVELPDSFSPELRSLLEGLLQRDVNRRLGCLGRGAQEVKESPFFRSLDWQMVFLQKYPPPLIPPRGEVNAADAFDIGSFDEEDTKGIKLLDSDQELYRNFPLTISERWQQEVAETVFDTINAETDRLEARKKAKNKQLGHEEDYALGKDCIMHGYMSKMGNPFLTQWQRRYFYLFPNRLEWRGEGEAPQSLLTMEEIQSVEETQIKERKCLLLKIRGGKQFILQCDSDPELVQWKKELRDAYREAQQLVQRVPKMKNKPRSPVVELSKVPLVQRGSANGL
Chain of AP-2 complex subunit beta (Homo sapiens) (P63010 whole entry, looked up, the tested form may be a part, one chain of several): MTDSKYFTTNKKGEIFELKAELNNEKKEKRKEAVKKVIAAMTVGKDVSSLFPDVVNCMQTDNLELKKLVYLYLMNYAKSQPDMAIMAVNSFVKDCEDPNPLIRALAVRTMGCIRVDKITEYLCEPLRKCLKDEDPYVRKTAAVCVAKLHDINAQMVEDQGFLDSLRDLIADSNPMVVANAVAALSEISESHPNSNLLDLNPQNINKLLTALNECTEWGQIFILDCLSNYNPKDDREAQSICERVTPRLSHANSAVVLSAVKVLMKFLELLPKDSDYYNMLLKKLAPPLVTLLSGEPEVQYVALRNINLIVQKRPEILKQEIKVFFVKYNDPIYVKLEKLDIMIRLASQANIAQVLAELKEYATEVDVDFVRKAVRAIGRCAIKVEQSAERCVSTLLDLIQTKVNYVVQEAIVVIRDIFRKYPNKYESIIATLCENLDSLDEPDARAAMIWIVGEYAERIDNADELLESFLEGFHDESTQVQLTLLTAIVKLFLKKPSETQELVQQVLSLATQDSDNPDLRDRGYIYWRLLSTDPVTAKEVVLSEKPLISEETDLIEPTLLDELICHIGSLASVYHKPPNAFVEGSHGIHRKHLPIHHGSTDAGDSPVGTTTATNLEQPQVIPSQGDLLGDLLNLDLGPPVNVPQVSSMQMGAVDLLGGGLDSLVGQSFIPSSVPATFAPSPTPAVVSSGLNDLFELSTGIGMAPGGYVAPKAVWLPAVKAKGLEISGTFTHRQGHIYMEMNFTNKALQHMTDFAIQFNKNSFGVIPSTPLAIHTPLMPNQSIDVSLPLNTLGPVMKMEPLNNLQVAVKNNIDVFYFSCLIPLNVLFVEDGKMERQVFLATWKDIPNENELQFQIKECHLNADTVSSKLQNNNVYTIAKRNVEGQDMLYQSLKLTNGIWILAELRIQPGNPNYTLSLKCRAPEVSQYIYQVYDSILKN
Chain of Beta-2 adrenergic receptor (Homo sapiens) (P07550 whole entry, looked up): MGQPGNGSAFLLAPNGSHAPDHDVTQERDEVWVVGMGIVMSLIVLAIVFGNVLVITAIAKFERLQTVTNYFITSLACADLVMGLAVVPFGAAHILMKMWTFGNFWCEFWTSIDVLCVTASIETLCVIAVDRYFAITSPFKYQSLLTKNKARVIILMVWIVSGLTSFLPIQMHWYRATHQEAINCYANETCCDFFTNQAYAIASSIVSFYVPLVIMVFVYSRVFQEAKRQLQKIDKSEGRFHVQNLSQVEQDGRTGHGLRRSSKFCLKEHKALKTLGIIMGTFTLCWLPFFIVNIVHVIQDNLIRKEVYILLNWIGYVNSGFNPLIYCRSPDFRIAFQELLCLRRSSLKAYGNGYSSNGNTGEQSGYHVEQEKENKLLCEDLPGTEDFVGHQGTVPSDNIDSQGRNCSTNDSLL

In general, inhibition refers to the relative decrease from the control value, in per cent. For `O=C(CCCn1c(=O)oc2ccccc21)N1CCN(c2ccc(F)cc2)CC1`, the percent of DMSO control GFP in assay [1] is 101% (inactive). Further, the GFP response vs DMSO in assay [2] is 93% (inactive); in assay [4] it was 77.7% (inactive). The percent response of DMSO control in [3] was 103% (inactive). Also, the GFP response, % of DMSO in [5] is 91.4% (inactive). Further, the double positive events in [6] was 46.7%. Besides, the vesicle binding response in assay [6] is 9.2% (active). The values for the inhibition in [7], in [11] and in assay [15] were -1.79% (inactive), -3.97% (inactive) and 9% (inactive), respectively. For the same compound, in assay [8], the superoxide response (% of plate) was 111% (inactive). For the same compound, the aptamer binding inhibition in assay [9] is 1% (inactive). The response is 10.4% (inactive) in assay [10] and 1.31% (inactive) in assay [12]. The binding (% of control) in assay [13] is 102% (inactive). In addition, the efflux inhibition (fraction of control) in [14] was 0.15 (inactive). Also, the differentiation response in assay [16] is -26.4% (inactive).
As to `CCOc1ccc2nc(N/C(N)=N/S(C)(=O)=O)nc(C)c2c1`, in assay [1], the percent of DMSO control GFP was 90.6% (inactive). The GFP response vs DMSO was 132% (inactive) in assay [2] and 84.7% (inactive) in [4]. Further, in [3], the percent response of DMSO control is 107% (inactive). For the same compound, the GFP response, % of DMSO in assay [5] is 93.8% (inactive). In assay [6], this compound displayed a double positive events of 67.9%. In assay [6], the vesicle binding response is 174% (inactive). Further, the inhibition in assay [7] is -3.24% (inactive); in assay [11], 35.3% (inactive); in assay [15] it was 0% (inactive). In assay [8], the superoxide response (% of plate) is 98.7% (inactive). Moreover, the aptamer binding inhibition in assay [9] was 3% (inactive). The response in assay [10] was -5.51% (inactive); in assay [12], -5.13% (inactive). Also, the binding (% of control) in assay [13] was 95% (inactive). The efflux inhibition (fraction of control) in assay [14] is 0.05 (inactive). Further, the differentiation response in [16] was 3.28% (inactive).
On to `COc1cc(-c2nnc(-c3cccs3)o2)cc(OC)c1OC`, for which, in assay [1], the percent of DMSO control GFP was 102% (inactive). Moreover, the GFP response vs DMSO was 106% (inactive) in assay [2] and 103% (inactive) in assay [4]. Also, in assay [3], the percent response of DMSO control is 99.7% (inactive). In addition, the GFP response, % of DMSO in assay [5] is 86.3% (inactive). Moreover, the double positive events in assay [6] is 61.1%. Moreover, the vesicle binding response in assay [6] is 98.4% (inactive). Also, the results for the inhibition in assay [7], in assay [11] and in assay [15] were -1.09% (inactive), 5.76% (inactive) and 29% (inactive), respectively. Also, the superoxide response (% of plate) in assay [8] is 99.2% (inactive). Besides, the aptamer binding inhibition in assay [9] was 3% (inactive). Also, the response in [10] is -28% (inactive); in assay [12], 33.5% (active). In addition, the binding (% of control) in [13] is 101% (inactive). Further, in [14], the efflux inhibition (fraction of control) was 0.15 (inactive). Further, the differentiation response in [16] was -1.65% (inactive).
With `COc1cc(C=NCC2OCCc3ccccc32)cc(OC)c1` (stereo not drawn), the percent of DMSO control GFP in [1] was 99% (inactive). In addition, the results for the GFP response vs DMSO in assay [2] and in [4] were 105% (inactive) and 117% (inactive), respectively. In addition, the percent response of DMSO control in [3] was 95.8% (inactive). In addition, in assay [5], the GFP response, % of DMSO is 100% (inactive). The compound also showed a double positive events in assay [6] of 57.8%. In assay [6], the vesicle binding response was 136% (inactive). The inhibition was -1.79% (inactive) in [7], 17.8% (inactive) in assay [11] and -47% (inactive) in [15]. Besides, in assay [8], the superoxide response (% of plate) was 101% (inactive). The aptamer binding inhibition in assay [9] was 4% (inactive). Also, the response in assay [10] is 4.4% (inactive); in assay [12], 1.44% (inactive). In addition, in assay [13], the binding (% of control) was 103% (inactive). Moreover, the efflux inhibition (fraction of control) in [14] is -0.46 (inactive). For the same compound, the differentiation response in assay [16] was -7.2% (inactive).
